The record followed here is PubChem BioAssay (NCI).

The panel holds about 83,000 compounds, 20% with a hit somewhere; the sample as a whole holds those more often.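 Each cell line was grown in a 96-well plate and treated with one concentration of compound for 48 hours. Values below 10 were considered active.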 A number with no mark means an inactive call. The source made the active and inactive calls.

This assay concerns U251 CNS. In words: NCI-60 one-dose screen, 48 h (100 = growth as untreated, 0 = no growth, -100 = all killed). The note with it: 10 µM unless noted. On the procedure: Growth inhibition of the U251 human tumor cell line is measured as a screen for anti-cancer activity. Cells are grown in 96 well plates and exposed to the test compound for 48 hours. Compounds are tested at a single concentration, which is 10^-5 M for most compounds. The reported endpoint is percent growth (GI% or GIPRCNT), where numbers from 0 - 100% represent growth inhibition, and numbers from -100% - 0 represent cell death. For example, a value of 40 represents 60% growth inhibition. A value of 0 means no net growth occurred over the course of the experiment. A value of -40 indicates 40% of cells at the beginning of the experiment died by the end of the experiment. A value of -100 means all cells are dead at the end of the experiment.
NCI-60 Human Tumor Cell Lines Screen was performed using the standard one-dose NCI protocol, which is described in more detail at https://dtp.cancer.gov/discovery_development/nci-60/default.htm.
Compounds with GIPRCNT values below 10 were considered active. Activity score was based on GIPRCNT using the following formula: […]
Score is 0 for GIPRCNT values of 100 or above, 50 for GIPRCNT values of 0, and 100 for GIPRCNT values of -100.
Regarding `COc1ccc2c(c1)OC(N)=C(C#N)C2c1ccc(F)cc1` (stereo not given), the growth is 31.3%.

For the molecule `CC(=O)c1ccc2c(c1)C1C=CCC1[C@H](c1cc3c(cc1Br)OCO3)N2` (stereo not given in full), the growth was 14%.

For `CCCC(=O)Oc1ccc(/C(=C(\C)c2ccc(OC)cc2)c2ccc(OCCN3CCCCC3)cc2)cc1`, the growth was 63.8%.

With `COc1ccc(-c2cnc(-c3ccc(F)cc3)[nH]2)cc1`, the growth was 33.3%.

With `Cc1cccc(Cc2cnc(NC(=O)CCc3ccc(C)o3)s2)c1`, the growth is 27.2%.

Regarding `OC[C@@H](O)C(O[C@@H]1O[C@H](CO)[C@H](O)[C@H](O)[C@H]1O)[C@H](O)[C@@H](O)CO` (stereo not given in full), the growth is 97.6%.

As to `S=c1ssnc1-c1ccccn1`, the growth is 28.9%.

Regarding `CC1(C)CC(=O)C2=C(C1)OC1=C(C(=O)CC(C)(C)C1)C2c1ccc(OCc2cn(-c3ccc(F)cc3F)nn2)cc1`, the growth is 91.7%.

Take `CC(=O)N1N=C(CCC(=O)c2nc3ccc([N+](=O)[O-])cc3[nH]2)OC1c1ccc(O)cc1` (stereo not given): the growth was 109%.

Consider `COc1cc(C(=O)C[n+]2ccccc2)ccc1OC(C)=O`, for which the growth is 98.9%.

Take `COc1ccc(N)c(S)c1`: the growth is 93.8%.

Consider `S=c1n(CNc2ccc(Cl)nn2)nc(-c2cc(Cl)cc(Cl)c2Cl)n1/N=C/c1ccc(Cl)cc1`, for which the growth was 86.9%.

As for `O=[N+]([O-])c1ccccc1NC1c2ccccc2Oc2ccccc21`, the growth was 40.9%.

Regarding `CCC(N)(C(=O)O)c1ccc(F)cc1` (stereo not given), the growth was 90.7%.

`C=C(C)[C@@H]1C/C=C(\COC(=O)[C@H](OC(C)=O)C(NC(=O)c2ccccc2)c2ccccc2)CC[C@H]2O[C@]2(C)CC/C=C(\C)CC1` (stereo not given in full): the growth is 71.4% [5 µM].

On to `CC(C)C(=O)Nc1nc2c(s1)CCCc1ccn(S(=O)(=O)c3ccccc3)c1-2`, for which the growth is 102%.

With `CCCC(C)(C)COC(=O)c1cccc(N)c1`, the growth is 89.1%.

As to `CN1CCN(CC(=O)N(C)c2ccc(N=C(c3ccccc3)c3c(O)[nH]c4ccc(C#N)cc34)cc2)CC1`, the growth was 35.8%.

Regarding `O=c1c2ccccc2sc2c(NCCCNCCO)nc3ccccc3c12`, the growth is 21.3%.

Regarding `CCN(CC)CC(=O)Nc1c(C)cccc1C`, the growth was 106%.

`Nc1ncnc2c1c(-c1ccc(Oc3ccccc3)cc1)nn2C[C@H]1SSC[C@@H]1O`: the growth was 45.9%.

On to `O=C(COc1ccc(Cl)cc1)N1CCN(Cc2ccc3c(c2)OCO3)CC1`, for which the growth was 94.3%.

Turning to `COc1ccc(-c2nn(-c3cccc(Cl)c3)cc2-c2cc(-c3ccc(Br)cc3)[nH]c(=O)c2C#N)cc1`, the growth is 90%.

As for `CCc1c(C)c2cc3c(c(C)c2oc1=O)OCC(=O)N3`, the growth was 62%.

Regarding `Cc1cc(Nc2ccc(Cl)c(Cl)c2)nc(N)n1`, the growth is 95.3%.

Regarding `C#C[C@@]1(O)[C@@H](CO)O[C@@H](n2cc(C(F)(F)F)c3c(N)ncnc32)[C@@H]1O`, the growth is 6.37% (active).

Consider `CCCCOc1c(N)cc(Cl)cc1C(=O)OCCN(CC)CC`, for which the growth was 90.1%.

As to `NC(CSC(c1ccccc1)(c1ccccc1)c1ccc(F)cc1)C(=O)O` (stereo not given), the growth was 31.5%.

Consider `CN(C)c1ccc(/C=c2\s/c(=C\C(=O)C(C)(C)C)[nH]c2=O)cc1`, for which the growth is 94.1%.

For `CC1(C)Cc2c(Br)c(Br)c(Br)c(OCC(O)CN3CCN(c4ccccn4)CC3)c2O1` (stereo not given), the growth was 82.3%.

As for `CCCOC(=O)c1ccc([N+](=O)[O-])o1`, the growth is 101%.

For `COCCNC(C(=O)c1ccccc1)c1ccccc1` (stereo not given), the growth was 95.1%.

Consider `COc1ccc2c(c1)OC(N(C(C)=O)C(C)=O)=C(C#N)C2c1ccc(F)cc1` (stereo not given), for which the growth is 30.8%.

Consider `COc1ccc2c(c1)nnn1c3ncccc3c(N=O)c21`, for which the growth is -64.4% (active).

As to `CCOC(=O)c1cnc2c(OC)ccc(OC)c2c1Cl`, the growth is 109%.

Take `Clc1ccc2c(c1)nnn1c3ncccc3c(Br)c21`: the growth is 59.4%.

Consider `NS(=O)(=O)c1ccc(Nc2nc(O)c(/C=C3\C=Nc4ccccc43)s2)cc1`, for which the growth is 94.6%.

Consider `O=C1c2ccccc2C(=O)c2c(NCCN=Cc3c(O)ccc4ccccc34)cccc21`, for which the growth is 83%.

`COc1cc(NC(=O)c2cc(OC)c3ccn(C)c3c2)cc2c1C[C@]1(C)CC[C@@H](O)C(C)(C)[C@H]1O2`: the growth is 43.1%.

On to `CCn1c(SC)nnc1-c1cc2c([nH]c3ccccc32)c(-c2cccc(O)c2)n1`, for which the growth was 15.5%.
